TLR4 MyD88 blk – blocks binding of human TLR4 to MyD88; inhibition, % at 10 µM; 16,000 tested, 0.06% active; Cell-based TLR4-MyD88 binding inhibition assay; in the data active means inhibition above about 45%
rat GALR2 ag – activates the rat galanin receptor 2; O08726; 16,000 tested, 0.5% active; cell-based GALR2 agonist screen; activation, % at 10 µM; in the data active means activation above about 15%
S1P1 agonist – S1P1 (human) receptor agonism. S1P1 agonist cell-based reporter assay. activation, % at 4.5 µM. 16,000 tested, 1.5% active. AID 1044; in the data active means activation above about 80%
Target sequence (P21453 whole entry, looked up): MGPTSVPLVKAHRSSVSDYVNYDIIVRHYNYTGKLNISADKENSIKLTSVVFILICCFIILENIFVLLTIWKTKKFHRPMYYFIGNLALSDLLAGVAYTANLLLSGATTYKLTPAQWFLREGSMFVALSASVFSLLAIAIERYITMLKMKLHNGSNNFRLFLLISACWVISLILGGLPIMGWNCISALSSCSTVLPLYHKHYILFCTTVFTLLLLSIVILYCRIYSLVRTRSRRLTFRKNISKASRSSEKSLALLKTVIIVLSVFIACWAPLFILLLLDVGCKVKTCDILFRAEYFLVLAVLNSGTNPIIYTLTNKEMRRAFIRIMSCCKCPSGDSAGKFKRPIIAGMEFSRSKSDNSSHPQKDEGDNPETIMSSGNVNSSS
Hits are given with their value. This is a sample that favours compounds with a hit; in the whole collection about 1.8% have one here.

`CSC(=NCc1sccc1CSc1ccc(Cl)cc1)NC#N` gave TLR4 MyD88 blk inactive, rat GALR2 ag inactive and S1P1 agonist 97.
For CC(C)(C)c1ccc(C(=O)c2cccs2)s1 the results were TLR4 MyD88 blk inactive, rat GALR2 ag inactive and S1P1 agonist inactive.
For O=C(Cn1c2c(c(=O)n3ncnc13)CCC2)N/N=C/c1cccs1 the results were TLR4 MyD88 blk inactive, rat GALR2 ag inactive and S1P1 agonist inactive.
`CC(C)(C)C(=O)OCc1nc(-c2ccc3c(c2)OCO3)cs1` gave TLR4 MyD88 blk inactive, rat GALR2 ag inactive and S1P1 agonist 92.
`O=c1cc(O)c2c(Cl)cc(Cl)cc2[nH]1` gave TLR4 MyD88 blk inactive, rat GALR2 ag inactive and S1P1 agonist inactive.
For COc1ccc(-c2coc3cc(OS(=O)(=O)c4ccccc4)ccc3c2=O)cc1 the results were TLR4 MyD88 blk inactive, rat GALR2 ag inactive and S1P1 agonist inactive.
For CC(=O)c1csc(CS(=O)(=O)c2ccc(Cl)cc2)n1 the results were TLR4 MyD88 blk inactive, rat GALR2 ag inactive and S1P1 agonist inactive.
For O=C(CSc1nnc(-c2ccc(C(F)(F)F)cc2)o1)c1ccc(F)cc1 the results were TLR4 MyD88 blk inactive, rat GALR2 ag inactive and S1P1 agonist inactive.
`CCCCOc1nc2c(c(=O)n(C)c(=O)n2C)n1Cc1ccc(Br)cc1` gave TLR4 MyD88 blk inactive, rat GALR2 ag inactive and S1P1 agonist inactive.
`CC(CC(=O)c1cccs1)C(=O)c1ccccc1` (stereo unspecified) gave TLR4 MyD88 blk inactive, rat GALR2 ag inactive and S1P1 agonist inactive.
Screening COc1ccc(Oc2cccc(Cl)c2C#N)cc1 returned TLR4 MyD88 blk inactive, rat GALR2 ag inactive and S1P1 agonist inactive.
Screening CSc1nc(-c2ccccn2)nc(N)c1C#N returned TLR4 MyD88 blk inactive, rat GALR2 ag inactive and S1P1 agonist inactive.
Screening O=C(Nc1ccc(N2CCN(c3ncccc3C(F)(F)F)CC2)nc1)Nc1ccc(F)cc1F returned TLR4 MyD88 blk inactive, rat GALR2 ag inactive and S1P1 agonist inactive.
`CN(C)/C=C/C(=O)c1cc(F)cc(F)c1O` gave TLR4 MyD88 blk inactive, rat GALR2 ag inactive and S1P1 agonist inactive.
Screening Cc1c(/C=N/Nc2ccc([N+](=O)[O-])cc2)sc2ccc(Cl)cc12 returned TLR4 MyD88 blk inactive, rat GALR2 ag inactive and S1P1 agonist inactive.
CNc1nnc(SCc2csc3ccccc23)s1 was read as TLR4 MyD88 blk inactive, rat GALR2 ag inactive and S1P1 agonist 118.
For COc1ccc(Cl)cc1N1C(=O)COCC1=O the results were TLR4 MyD88 blk inactive, rat GALR2 ag inactive and S1P1 agonist inactive.
Screening CCOC(=O)c1sc(SCc2ccc(Cl)cc2)nc1C returned TLR4 MyD88 blk inactive, rat GALR2 ag inactive and S1P1 agonist inactive.
`O=C(Nc1ccc(Cl)cc1)OCCSCCS(=O)(=O)c1ccc(Cl)cc1` gave TLR4 MyD88 blk inactive, rat GALR2 ag inactive and S1P1 agonist inactive.
Screening Cc1nc(C)c(-c2nnc(-c3ccc(C(F)(F)F)cc3)o2)s1 returned TLR4 MyD88 blk inactive, rat GALR2 ag inactive and S1P1 agonist 88.
For CCOC(=O)C1CCN(C(=O)c2sc(-c3ccccc3)nc2C)CC1 the results were TLR4 MyD88 blk inactive, rat GALR2 ag inactive and S1P1 agonist inactive.
`O=C(NC(=O)N1CCOCC1)c1ccc([N+](=O)[O-])s1` gave TLR4 MyD88 blk inactive, rat GALR2 ag inactive and S1P1 agonist 89.
COc1ccc(C(=O)Nc2ccc(N3CCN(c4ncccc4C(F)(F)F)CC3)nc2)cc1 was read as TLR4 MyD88 blk inactive, rat GALR2 ag inactive and S1P1 agonist 93.
For N=C(N)SCc1csc2ccccc12 the results were TLR4 MyD88 blk inactive, rat GALR2 ag inactive and S1P1 agonist inactive.
`CC(=O)N(C(C)=O)N(C(C)=O)c1cc2ccccc2cn1` gave TLR4 MyD88 blk inactive, rat GALR2 ag inactive and S1P1 agonist inactive.
Screening N#CCSC1=CC(=O)CC(c2ccccc2)S1 (stereo unspecified) returned TLR4 MyD88 blk inactive, rat GALR2 ag inactive and S1P1 agonist 91.
O=C(Nc1ccccc1)Nc1nnc(C(F)(F)F)s1 was read as TLR4 MyD88 blk inactive, rat GALR2 ag inactive and S1P1 agonist 109.
CC(C)(C)C(=O)OCc1nc(-c2cc(-c3ccccc3)no2)cs1 was read as rat GALR2 ag inactive and S1P1 agonist inactive.
C#CCSc1nc(-c2ccc(C(F)(F)F)cc2)nc(C)c1C(C)=O was read as TLR4 MyD88 blk inactive, rat GALR2 ag inactive and S1P1 agonist inactive.
`COCCOC(=O)c1nccnc1C(=O)Nc1ccc2c(c1)OCO2` gave TLR4 MyD88 blk inactive, rat GALR2 ag inactive and S1P1 agonist inactive.
For Cc1ccc(N/C=C(\C#N)C(=O)c2cc(C(C)(C)C)on2)cc1 the results were TLR4 MyD88 blk inactive, rat GALR2 ag inactive and S1P1 agonist inactive.
Screening Cn1c2c(c(=O)n3ncnc13)CCCC2 returned TLR4 MyD88 blk inactive, rat GALR2 ag inactive and S1P1 agonist 91.
Screening COC(=O)C1=C(N)CC(c2ccccc2)S1 (stereo unspecified) returned TLR4 MyD88 blk inactive, rat GALR2 ag inactive and S1P1 agonist inactive.
Screening COC(=O)c1cnc(N2CCN(c3ncc(C(=O)OC)c(C(F)(F)F)n3)CC2)nc1C(F)(F)F returned TLR4 MyD88 blk inactive, rat GALR2 ag inactive and S1P1 agonist inactive.
`Cc1c(C)n(Cc2ccc(Br)cc2)c(=O)n(Cc2ccc(Br)cc2)c1=O` gave TLR4 MyD88 blk inactive, rat GALR2 ag inactive and S1P1 agonist 102.
O=C(NC(=O)N1CCOCC1)c1nnc(-c2ccccc2)o1 was read as TLR4 MyD88 blk inactive, rat GALR2 ag inactive and S1P1 agonist inactive.
`COc1ccc(C(=O)NC(=Nc2c(C)cccc2C)SC)cc1` gave TLR4 MyD88 blk inactive, rat GALR2 ag inactive and S1P1 agonist 101.
NNC(=O)c1cnn(-c2ccc(Cl)cc2)c1C(F)(F)F was read as TLR4 MyD88 blk inactive, rat GALR2 ag inactive and S1P1 agonist inactive.
Screening COc1ccc(/C=C(\C#N)C(=O)c2cc(C(C)(C)C)on2)cc1 returned TLR4 MyD88 blk inactive, rat GALR2 ag 21 and S1P1 agonist inactive.
Screening CCCS(=O)(=O)/C(C#N)=C/c1cc(C(F)(F)F)cc(C(F)(F)F)c1 returned TLR4 MyD88 blk inactive, rat GALR2 ag inactive and S1P1 agonist inactive.
CCOC(=O)c1sc(-c2ccccc2)nc1C was read as TLR4 MyD88 blk inactive, rat GALR2 ag inactive and S1P1 agonist 97.
COc1ccc(C(=O)N/N=C(/C(=O)O)c2ccccc2)cc1 was read as TLR4 MyD88 blk inactive, rat GALR2 ag inactive and S1P1 agonist inactive.
`CSC(=NCc1cccs1)NC#N` gave TLR4 MyD88 blk inactive, rat GALR2 ag inactive and S1P1 agonist inactive.
`Cc1cc(/C(N)=N\O)n(C)n1` gave rat GALR2 ag inactive and S1P1 agonist inactive.
For Cc1ccccc1/C(N)=N/OC(=O)c1ccc(C(C)(C)C)s1 the results were TLR4 MyD88 blk inactive, rat GALR2 ag inactive and S1P1 agonist 103.
For CCCS(=O)(=O)/C(C#N)=N/Nc1cc(C(F)(F)F)cc(C(F)(F)F)c1 the results were TLR4 MyD88 blk inactive, rat GALR2 ag inactive and S1P1 agonist 117.
`CCOC(=O)c1sc(COc2cccc(Cl)c2)nc1C` gave TLR4 MyD88 blk inactive, rat GALR2 ag inactive and S1P1 agonist 91.
For O=C(Nc1nnc(C(F)(F)F)s1)c1ccccc1 the results were TLR4 MyD88 blk inactive, rat GALR2 ag inactive and S1P1 agonist inactive.
For CCCc1c(OCCCOc2ccc3c(=O)c(-c4ccccc4)coc3c2)ccc(C(C)=O)c1O the results were TLR4 MyD88 blk inactive, rat GALR2 ag inactive and S1P1 agonist 95.

High-throughput results: PubChem BioAssay, The Scripps Research Institute Molecular Screening Center
